# From the supplement of paper PMC8728848
# Shown is part of a subset that was picked to be rich in the strongest signals.
# Assays:
# Assay in all cases: glycan array binding signal (z-score within array); higher = stronger binding
# Conditions in all cases: glycan notation: IUPAC condensed, linker removed
# [1] = target: Fuc(a1-2)Gal(b1-4)GlcNAc
# Summary of the method: (§1)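 Glycan array data came from 3228 arrays in the Consortium for Functional Glycomics database, and only arrays with an available protein sequence were kept. Glycan names were put into IUPAC-condensed notation, and columns mapping to the same glycan were averaged. The binding signal is a within-array Z-score, averaged across arrays of one protein sequence run at different concentrations or buffers and across linkers. A negative Z-score can be read as non-binding.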
# [2] = target: Fuc(a1-2)Gal(b1-4)GlcNAc(b1-2)Man(a1-3)[Fuc(a1-2)Gal(b1-4)GlcNAc(b1-2)Man(a1-6)]Man(b1-4)GlcNAc(b1-4)[Fuc(a1-6)]GlcNAc
# Summary of the method: as §1
# [3] = target: Fuc(a1-2)Gal6S(b1-3)GlcNAc
# Summary of the method: as §1
# [4] = target: Fuc(a1-2)Gal6S(b1-3)GlcNAc6S
# Summary of the method: as §1
# [5] = target: Fuc(a1-2)[Gal(a1-3)]Gal
# Summary of the method: as §1
# [6] = target: Fuc(a1-2)[Gal(a1-3)]Gal(b1-3)GlcNAc
# Summary of the method: as §1
# [7] = target: Fuc(a1-2)[Gal(a1-3)]Gal(b1-3)GlcNAc(b1-2)Man(a1-3)[Fuc(a1-2)[Gal(a1-3)]Gal(b1-3)GlcNAc(b1-2)Man(a1-6)]Man(b1-4)GlcNAc(b1-4)[Fuc(a1-6)]GlcNAc
# Summary of the method: as §1
# [8] = target: Fuc(a1-2)[Gal(a1-3)]Gal(b1-4)GlcNAc(b1-6)GalNAc
# Summary of the method: as §1
# [9] = target: Fuc(a1-2)[GalNAc(a1-3)]Gal(b1-3)GlcNAc(b1-2)Man(a1-3)[Fuc(a1-2)[GalNAc(a1-3)]Gal(b1-3)GlcNAc(b1-2)Man(a1-6)]Man(b1-4)GlcNAc(b1-4)[Fuc(a1-6)]GlcNAc
# Summary of the method: as §1
# [10] = target: Fuc(a1-2)[GalNAc(a1-4)]Gal(b1-4)GlcNAc
# Summary of the method: as §1
# [11] = target: Fuc(a1-3)[Gal(b1-4)]GlcNAc
# Summary of the method: as §1
# [12] = target: Fuc(a1-3)[Gal(b1-4)]GlcNAc(b1-6)GalNAc
# Summary of the method: as §1
# [13] = target: Gal(a1-3)Gal(b1-3)GlcNAc
# Summary of the method: as §1
# [14] = target: Gal(a1-3)Gal(b1-3)GlcNAc(b1-2)Man
# Summary of the method: as §1
# [15] = target: Gal(a1-3)Gal(b1-3)GlcNAc(b1-2)Man(a1-3)[Gal(a1-3)Gal(b1-3)GlcNAc(b1-2)Man(a1-6)]Man(b1-4)GlcNAc(b1-4)GlcNAc
# Summary of the method: as §1
# [16] = target: Gal(a1-3)Gal(b1-3)GlcNAc(b1-3)GalNAc
# Summary of the method: as §1
# [17] = target: Gal(a1-3)Gal(b1-4)GlcNAc(b1-2)Man(a1-3)[Gal(a1-3)Gal(b1-4)GlcNAc(b1-2)Man(a1-6)]Man(b1-4)GlcNAc(b1-4)GlcNAc
# Summary of the method: as §1
# [18] = target: Gal(a1-3)Gal(b1-4)[Fuc(a1-3)]GlcNAc
# Summary of the method: as §1
# [19] = target: Gal(a1-3)GalNAc
# Summary of the method: as §1
# [20] = target: Gal(a1-3)[Gal(a1-4)]Gal(b1-4)GlcNAc
# Summary of the method: as §1
# [21] = target: Gal(b1-3)GalNAc(b1-3)Gal
# Summary of the method: as §1
# [22] = target: Gal(b1-3)GlcNAc(b1-2)Man(a1-3)[Gal(b1-3)GlcNAc(b1-2)Man(a1-6)]Man(b1-4)GlcNAc(b1-4)[Fuc(a1-6)]GlcNAc
# Summary of the method: as §1
# [23] = target: Gal(b1-3)GlcNAc(b1-3)Gal(b1-4)GlcNAc(b1-2)[Gal(b1-3)GlcNAc(b1-3)Gal(b1-4)GlcNAc(b1-6)]Man(a1-6)[Gal(b1-3)GlcNAc(b1-3)Gal(b1-4)GlcNAc(b1-2)Man(a1-3)]Man(b1-4)GlcNAc(b1-4)[Fuc(a1-6)]GlcNAc
# Summary of the method: as §1
# [24] = target: Gal(b1-3)GlcNAc6S
# Summary of the method: as §1
# [25] = target: Gal(b1-3)[Fuc(a1-4)]GlcNAc
# Summary of the method: as §1
# [26] = target: Gal(b1-3)[Fuc(a1-4)]GlcNAc(b1-6)GalNAc
# Summary of the method: as §1
# [27] = target: Gal(b1-4)GlcNAc(b1-2)Man
# Summary of the method: as §1
# [28] = target: Gal(b1-4)GlcNAc(b1-2)[Gal(b1-4)GlcNAc(b1-4)]Man(a1-3)[GlcNAc(b1-4)][Gal(b1-4)GlcNAc(b1-2)[Gal(b1-4)GlcNAc(b1-6)]Man(a1-6)]Man(b1-4)GlcNAc(b1-4)GlcNAc
# Summary of the method: as §1
# [29] = target: Gal(b1-4)GlcNAc(b1-3)Gal(b1-4)GlcNAc
# Summary of the method: as §1
# [30] = target: Gal(b1-4)GlcNAc(b1-6)Gal(b1-4)GlcNAc
# Summary of the method: as §1
# [31] = target: Gal3S(b1-4)Glc
# Summary of the method: as §1
binder,measurement,setting,value
FimA-N2 (Actinomyces oris) (protein) MHHHHHHSSGVDLGTENLYFQSNAWIYDVNVYPKNEAIDVDKTIQAQKLNGYGVGSLIKFPVESTAPTLDAKSFYKYFQLKDTLDERLSEVTATDVSLEGTPLQPTDYKVETKQQTVTVTFTAEGLKKIKAAPGKKVSAVFQGKVTKAGNGAITNRAQVISDTLYAEQPPTPETPPTDPENPPTSDEVISRWGDLSIKKVDTHQQGQTKA,glycan array binding signal (z-score),[1],0.416
same,glycan array binding signal (z-score),[2],2.43
same,glycan array binding signal (z-score),[3],1.35
same,glycan array binding signal (z-score),[4],3.98
same,glycan array binding signal (z-score),[5],1.78
same,glycan array binding signal (z-score),[6],-0.75
same,glycan array binding signal (z-score),[7],-0.838
same,glycan array binding signal (z-score),[8],2.61
same,glycan array binding signal (z-score),[9],-0.909
same,glycan array binding signal (z-score),[10],0.482
same,glycan array binding signal (z-score),[11],-0.144
same,glycan array binding signal (z-score),[12],-0.225
same,glycan array binding signal (z-score),[13],1.02
same,glycan array binding signal (z-score),[14],2.25
same,glycan array binding signal (z-score),[15],0.101
same,glycan array binding signal (z-score),[16],-0.826
same,glycan array binding signal (z-score),[17],-1.06
same,glycan array binding signal (z-score),[18],-1.47
same,glycan array binding signal (z-score),[19],-0.66
same,glycan array binding signal (z-score),[20],2.77
same,glycan array binding signal (z-score),[21],-0.678
same,glycan array binding signal (z-score),[22],2.23
same,glycan array binding signal (z-score),[23],3.71
same,glycan array binding signal (z-score),[24],-0.106
same,glycan array binding signal (z-score),[25],0.004
same,glycan array binding signal (z-score),[26],-0.651
same,glycan array binding signal (z-score),[27],-0.413
same,glycan array binding signal (z-score),[28],-0.356
same,glycan array binding signal (z-score),[29],1.55
same,glycan array binding signal (z-score),[30],-0.5
same,glycan array binding signal (z-score),[31],0.216
